# Test results published in the supplement of paper PMC10849652.
# Targets with a hit are over-represented here; the source holds about 7,900 in all. About 0.6% of all pairs of compound and target were hits. Unmarked numbers belong to inactive results.
# What was measured:
# Assay in all cases: log2 fold change, soluble protein after heating vs DMSO (PISA); higher = thermal stabilisation; K562 cells, 10 uM, 30 min; active = over 0.2 and 3.5 SD of the protein, either way, in both replicates (recomputed)
# [1] = compound: C1=CC=C(C=C1)[C@H](COC2=CC3=C(C=C2)NC(=O)N3)NC(=O)C4=CC=CN(C4=O)CC5=CC(=C(C=C5)F)F
# Outline: (§1)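 For each measurement, 10 μM compound was applied for 30 min to K562 cells at 2×10^6 cells/mL. Aliquots were heated for 3 min across 48°C-58°C, pooled, and extracted in PBS with 0.5% NP-40 at 4°C; the supernatant after 21,000xg for 90 min was soluble protein. This was quantified by TMTpro 16plex LC-MS/MS with channel sums equalised, and thermal stability was reported relative to control samples from duplicates, on a log2 fold-change scale.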
# [2] = compound: CC1=C(SC2=C1C(=N[C@H](C3=NN=C(N32)C)CC(=O)N)C4=CC=C(C=C4)Cl)C
# Outline: as §1
# [3] = compound: CC1=C2C(=CC=C1)N=C(N(C2=O)C3=CC=CC=C3C)CN4C=NC5=C(N=CN=C54)N
# Outline: as §1
# [4] = compound: Cc1sc2c(c1C)C(c1ccc(Cl)cc1)=N[C@@H](CC(=O)OC(C)(C)C)c1nnc(C)n1-2
# Outline: as §1
# [5] = compound: c1ccc([C@@H]2C[C@H]2NC2CCNCC2)cc1
# Outline: as §1
# Chain of UniProt O95379 (O95379 whole entry, looked up): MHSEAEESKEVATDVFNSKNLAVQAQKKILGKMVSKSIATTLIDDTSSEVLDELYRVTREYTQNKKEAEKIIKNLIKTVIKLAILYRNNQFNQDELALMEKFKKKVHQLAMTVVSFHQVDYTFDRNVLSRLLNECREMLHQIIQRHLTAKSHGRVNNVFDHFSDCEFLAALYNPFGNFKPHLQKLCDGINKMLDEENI
# Chain of UniProt Q70CQ2 (Q70CQ2 whole entry, looked up): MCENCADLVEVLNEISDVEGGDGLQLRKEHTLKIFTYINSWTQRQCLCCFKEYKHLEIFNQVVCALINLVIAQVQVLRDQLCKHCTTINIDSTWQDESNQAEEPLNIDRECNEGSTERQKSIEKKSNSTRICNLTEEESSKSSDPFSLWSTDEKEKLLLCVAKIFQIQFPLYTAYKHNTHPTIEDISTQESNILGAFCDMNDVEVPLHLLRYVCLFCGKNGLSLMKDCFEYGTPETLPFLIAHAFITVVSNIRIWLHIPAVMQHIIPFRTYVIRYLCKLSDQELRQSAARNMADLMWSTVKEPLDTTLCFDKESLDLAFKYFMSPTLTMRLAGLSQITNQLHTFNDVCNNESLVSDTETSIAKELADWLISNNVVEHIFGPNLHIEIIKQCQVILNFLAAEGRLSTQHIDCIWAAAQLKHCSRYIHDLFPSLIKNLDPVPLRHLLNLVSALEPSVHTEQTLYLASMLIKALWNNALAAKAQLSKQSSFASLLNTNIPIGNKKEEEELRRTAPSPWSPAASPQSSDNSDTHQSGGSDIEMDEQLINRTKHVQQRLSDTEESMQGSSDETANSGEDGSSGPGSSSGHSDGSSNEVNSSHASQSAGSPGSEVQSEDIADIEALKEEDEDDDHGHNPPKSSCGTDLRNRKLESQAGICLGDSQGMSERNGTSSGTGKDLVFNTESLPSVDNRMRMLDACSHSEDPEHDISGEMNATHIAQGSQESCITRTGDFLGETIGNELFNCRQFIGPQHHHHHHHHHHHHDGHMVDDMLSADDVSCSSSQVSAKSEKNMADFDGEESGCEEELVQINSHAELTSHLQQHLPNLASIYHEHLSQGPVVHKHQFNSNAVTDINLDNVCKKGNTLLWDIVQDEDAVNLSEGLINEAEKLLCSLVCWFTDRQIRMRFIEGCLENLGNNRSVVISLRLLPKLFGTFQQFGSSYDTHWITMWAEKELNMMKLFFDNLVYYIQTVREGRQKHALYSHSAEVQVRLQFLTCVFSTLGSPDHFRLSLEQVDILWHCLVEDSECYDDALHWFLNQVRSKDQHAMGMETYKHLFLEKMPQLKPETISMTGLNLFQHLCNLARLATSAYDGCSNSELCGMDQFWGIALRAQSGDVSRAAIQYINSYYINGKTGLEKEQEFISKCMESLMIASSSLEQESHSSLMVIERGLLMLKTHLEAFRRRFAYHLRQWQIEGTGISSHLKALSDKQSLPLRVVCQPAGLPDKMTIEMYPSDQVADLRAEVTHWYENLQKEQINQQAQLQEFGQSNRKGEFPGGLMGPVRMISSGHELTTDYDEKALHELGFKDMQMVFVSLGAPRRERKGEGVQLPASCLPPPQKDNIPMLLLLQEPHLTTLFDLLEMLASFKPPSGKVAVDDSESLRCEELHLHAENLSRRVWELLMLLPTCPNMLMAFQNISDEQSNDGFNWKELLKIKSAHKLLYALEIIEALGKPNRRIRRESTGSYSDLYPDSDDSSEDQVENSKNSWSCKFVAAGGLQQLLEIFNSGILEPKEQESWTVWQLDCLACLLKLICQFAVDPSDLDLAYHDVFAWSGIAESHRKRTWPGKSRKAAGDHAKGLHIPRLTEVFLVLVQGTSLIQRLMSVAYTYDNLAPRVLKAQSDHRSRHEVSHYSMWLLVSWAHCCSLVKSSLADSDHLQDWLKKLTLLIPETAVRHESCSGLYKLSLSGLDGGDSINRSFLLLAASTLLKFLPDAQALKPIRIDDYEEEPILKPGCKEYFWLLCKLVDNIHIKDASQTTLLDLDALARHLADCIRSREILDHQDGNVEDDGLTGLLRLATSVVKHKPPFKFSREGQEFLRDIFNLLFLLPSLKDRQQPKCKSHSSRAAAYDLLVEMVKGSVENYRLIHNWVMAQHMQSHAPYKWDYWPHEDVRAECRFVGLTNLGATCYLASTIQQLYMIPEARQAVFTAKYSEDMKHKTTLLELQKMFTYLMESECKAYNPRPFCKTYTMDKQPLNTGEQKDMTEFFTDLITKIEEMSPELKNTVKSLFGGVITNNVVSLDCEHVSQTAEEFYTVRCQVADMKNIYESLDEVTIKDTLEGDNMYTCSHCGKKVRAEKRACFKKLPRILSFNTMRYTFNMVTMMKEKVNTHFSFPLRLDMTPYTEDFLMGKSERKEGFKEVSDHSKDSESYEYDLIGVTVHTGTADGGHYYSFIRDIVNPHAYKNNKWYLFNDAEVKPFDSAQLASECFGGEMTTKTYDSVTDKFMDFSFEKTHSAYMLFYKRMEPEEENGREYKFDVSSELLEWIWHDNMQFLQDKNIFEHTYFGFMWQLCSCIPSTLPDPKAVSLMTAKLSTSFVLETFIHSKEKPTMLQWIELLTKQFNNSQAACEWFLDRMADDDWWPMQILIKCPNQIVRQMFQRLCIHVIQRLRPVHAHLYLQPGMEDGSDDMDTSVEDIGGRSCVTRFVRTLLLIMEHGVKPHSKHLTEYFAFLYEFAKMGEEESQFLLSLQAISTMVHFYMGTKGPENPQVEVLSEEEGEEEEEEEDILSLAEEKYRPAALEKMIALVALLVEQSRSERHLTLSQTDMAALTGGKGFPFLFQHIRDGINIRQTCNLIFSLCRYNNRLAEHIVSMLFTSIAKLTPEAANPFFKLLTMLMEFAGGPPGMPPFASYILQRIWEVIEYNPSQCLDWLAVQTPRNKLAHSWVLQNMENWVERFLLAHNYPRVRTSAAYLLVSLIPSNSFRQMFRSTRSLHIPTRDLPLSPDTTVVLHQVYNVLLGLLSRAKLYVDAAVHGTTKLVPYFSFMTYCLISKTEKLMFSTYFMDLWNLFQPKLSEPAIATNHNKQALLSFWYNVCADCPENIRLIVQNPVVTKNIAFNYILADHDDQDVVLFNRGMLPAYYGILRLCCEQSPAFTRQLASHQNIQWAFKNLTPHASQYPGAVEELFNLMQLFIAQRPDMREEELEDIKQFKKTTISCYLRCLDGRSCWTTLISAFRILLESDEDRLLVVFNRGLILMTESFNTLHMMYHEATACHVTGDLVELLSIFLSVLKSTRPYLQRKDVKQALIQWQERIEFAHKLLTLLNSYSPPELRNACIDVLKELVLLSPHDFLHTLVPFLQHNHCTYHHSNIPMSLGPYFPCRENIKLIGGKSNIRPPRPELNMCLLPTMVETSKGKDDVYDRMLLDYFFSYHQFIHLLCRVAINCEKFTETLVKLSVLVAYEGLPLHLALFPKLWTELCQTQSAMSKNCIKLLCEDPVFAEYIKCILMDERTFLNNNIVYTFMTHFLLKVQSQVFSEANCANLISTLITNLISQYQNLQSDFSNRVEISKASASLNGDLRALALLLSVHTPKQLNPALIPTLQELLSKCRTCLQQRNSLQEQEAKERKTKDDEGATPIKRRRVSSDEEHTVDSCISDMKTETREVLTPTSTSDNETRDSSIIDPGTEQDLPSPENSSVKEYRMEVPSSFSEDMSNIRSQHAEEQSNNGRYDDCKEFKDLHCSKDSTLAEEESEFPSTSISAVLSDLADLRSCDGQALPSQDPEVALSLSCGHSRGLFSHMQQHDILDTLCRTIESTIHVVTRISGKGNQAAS
# Chain of UniProt Q86XT9 (Q86XT9 whole entry, looked up): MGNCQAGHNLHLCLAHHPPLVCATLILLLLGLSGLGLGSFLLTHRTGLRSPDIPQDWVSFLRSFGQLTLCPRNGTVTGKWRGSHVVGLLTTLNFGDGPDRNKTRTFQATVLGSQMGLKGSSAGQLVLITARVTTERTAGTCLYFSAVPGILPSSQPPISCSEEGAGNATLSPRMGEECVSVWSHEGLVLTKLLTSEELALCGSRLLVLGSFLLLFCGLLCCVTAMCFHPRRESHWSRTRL
# Chain of UniProt P98170 (P98170 whole entry, looked up): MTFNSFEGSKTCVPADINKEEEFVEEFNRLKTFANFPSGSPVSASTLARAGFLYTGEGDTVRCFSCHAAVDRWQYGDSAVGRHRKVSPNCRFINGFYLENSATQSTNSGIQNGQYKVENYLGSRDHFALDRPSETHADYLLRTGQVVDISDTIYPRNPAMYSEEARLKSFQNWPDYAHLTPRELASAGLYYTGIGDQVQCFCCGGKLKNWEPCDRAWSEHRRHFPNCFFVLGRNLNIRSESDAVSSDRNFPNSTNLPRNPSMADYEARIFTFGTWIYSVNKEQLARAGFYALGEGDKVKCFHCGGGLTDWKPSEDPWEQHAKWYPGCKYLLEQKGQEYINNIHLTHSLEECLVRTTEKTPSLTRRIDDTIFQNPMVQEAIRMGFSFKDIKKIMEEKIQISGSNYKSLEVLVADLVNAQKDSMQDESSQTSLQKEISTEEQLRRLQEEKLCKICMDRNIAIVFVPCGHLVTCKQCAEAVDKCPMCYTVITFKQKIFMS
# Chain of UniProt Q15629 (Q15629 whole entry, looked up): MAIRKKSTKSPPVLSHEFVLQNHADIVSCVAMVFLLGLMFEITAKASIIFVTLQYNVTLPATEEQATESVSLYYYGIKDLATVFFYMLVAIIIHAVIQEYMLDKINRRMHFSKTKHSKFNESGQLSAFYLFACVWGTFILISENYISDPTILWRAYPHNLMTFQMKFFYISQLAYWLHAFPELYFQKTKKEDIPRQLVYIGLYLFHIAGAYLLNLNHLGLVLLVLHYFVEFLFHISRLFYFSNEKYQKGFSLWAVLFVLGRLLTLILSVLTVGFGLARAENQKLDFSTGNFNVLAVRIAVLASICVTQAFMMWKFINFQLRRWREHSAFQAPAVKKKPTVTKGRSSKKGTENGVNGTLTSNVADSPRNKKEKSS
# Chain of UniProt Q9NX01 (Q9NX01 whole entry, looked up): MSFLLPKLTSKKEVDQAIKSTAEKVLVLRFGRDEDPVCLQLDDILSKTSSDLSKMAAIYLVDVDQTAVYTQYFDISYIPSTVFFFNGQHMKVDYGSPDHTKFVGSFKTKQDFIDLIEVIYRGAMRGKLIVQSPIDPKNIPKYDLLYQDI
Target,log2 fold change [1],log2 fold change [2],log2 fold change [3],log2 fold change [4],log2 fold change [5]
TNPO1 (UniProt Q92973),-0.017,0.008,-0.012,-0.009,0.018
UCHL5 (UniProt Q9Y5K5),-0.048,0.004,0.043,0.027,0.004
TMTC3 (UniProt Q6ZXV5),-0.012,0.019,0.011,-0.034,0.005
UFD1 isoform 1 (UniProt Q92890),-0.011,0.038,0.033,-0.045,0.019
WBP4 (UniProt O75554),0.012,0.009,-0.024,0.014,0.051
USP25 isoform 3 (UniProt Q9UHP3),-0.02,0.024,0.068,-0.007,-0.007
TXNL4B (UniProt Q9NX01),0.1,0.068,-0.537 (active),-0.102,-0.12
USP34 (UniProt Q70CQ2),-0.083,0.081,0.142,-0.003,0.034
VPS28 (UniProt Q9UK41),-0.075,0.023,0.064,0.011,-0.01
TMEM184C (UniProt Q9NVA4),0,0.078,0.022,0.045,0.22
TMEM219 (UniProt Q86XT9),0.066,-0.023,-0.172,0.016,-0.162
VPS53 isoform 4 (UniProt Q5VIR6),-0.009,0.02,0.049,-0.006,-0.007
WASHC5 (UniProt Q12768),0.034,0.042,0.09,0.003,-0.041
XIAP (UniProt P98170),0.05,0.003,0,0.048,0.002
UBXN8 (UniProt O00124),0.3,-0.074,0.192,0.099,-0.055
TMEM177 (UniProt Q53S58),0.036,-0.01,-0.164,-0.001,-0.002
TMEM263 (UniProt Q8WUH6),-0.152,0.047,0.156,-0.072,-0.031
TSEN2 (UniProt Q8NCE0),-0.05,0,0.044,-0.027,0.03
WARS1 (UniProt G3V227),0.09,-0.089,0.042,0.333,-0.185
WDR47 (UniProt O94967),0.019,0.004,-0.042,-0.031,0.078
TNFAIP8 isoform 4 (UniProt O95379),-0.021,0.026,0.02,-0.042,-0.011
TRAM1 (UniProt Q15629),-0.167,-0.024,-0.008,0.049,-0.018
TTC4 (UniProt O95801),-0.089,-0.008,0.099,0.022,-0.029
TMEM189-UBE2V1 (UniProt I3L0A0),-0.047,0.02,0.102,-0.02,0.048
